Experimental findings from ChEMBL document CHEMBL2218924, “A broad activity screen in support of a chemogenomic map for kinase signalling research and drug discovery” (Biochem J, 2013) are described below.

The target of experiment [1] is ALK tyrosine kinase receptor (Homo sapiens) (UniProt Q9UM73). The conditions noted are these: at 10 µM.
Experiment [2] deals with T1, AMP-activated protein kinase (AMPK) alpha-1/beta-1/gamma-1 (Homo sapiens) (UniProt P54619+Q9Y478+Q13131). The conditions noted are these: at 1 µM.
T1 sequence (P54619 whole entry): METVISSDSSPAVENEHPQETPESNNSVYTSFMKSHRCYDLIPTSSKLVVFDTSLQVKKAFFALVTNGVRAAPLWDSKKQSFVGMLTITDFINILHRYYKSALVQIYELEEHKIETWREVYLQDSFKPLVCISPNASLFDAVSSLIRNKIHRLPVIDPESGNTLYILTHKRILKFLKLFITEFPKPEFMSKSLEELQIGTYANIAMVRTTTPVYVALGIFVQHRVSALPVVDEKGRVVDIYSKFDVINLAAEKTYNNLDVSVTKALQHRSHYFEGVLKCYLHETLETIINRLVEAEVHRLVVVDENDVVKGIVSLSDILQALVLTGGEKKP
T1 sequence (Q13131 whole entry partner): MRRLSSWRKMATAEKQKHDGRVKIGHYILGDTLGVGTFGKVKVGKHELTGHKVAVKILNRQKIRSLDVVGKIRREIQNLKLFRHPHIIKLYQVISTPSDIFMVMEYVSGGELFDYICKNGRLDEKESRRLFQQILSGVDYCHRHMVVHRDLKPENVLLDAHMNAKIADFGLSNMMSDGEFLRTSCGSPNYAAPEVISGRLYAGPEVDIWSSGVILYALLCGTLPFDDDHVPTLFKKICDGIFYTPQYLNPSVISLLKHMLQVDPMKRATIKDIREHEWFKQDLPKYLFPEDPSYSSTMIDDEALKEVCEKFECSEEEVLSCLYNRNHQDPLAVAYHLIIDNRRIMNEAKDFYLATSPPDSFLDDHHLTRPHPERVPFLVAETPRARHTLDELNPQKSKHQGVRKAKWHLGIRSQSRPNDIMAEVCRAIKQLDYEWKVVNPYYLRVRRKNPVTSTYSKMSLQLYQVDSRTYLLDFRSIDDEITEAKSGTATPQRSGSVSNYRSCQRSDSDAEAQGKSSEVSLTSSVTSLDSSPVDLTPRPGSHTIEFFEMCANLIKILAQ
T1 sequence (Q9Y478 2-270 partner limits assumed): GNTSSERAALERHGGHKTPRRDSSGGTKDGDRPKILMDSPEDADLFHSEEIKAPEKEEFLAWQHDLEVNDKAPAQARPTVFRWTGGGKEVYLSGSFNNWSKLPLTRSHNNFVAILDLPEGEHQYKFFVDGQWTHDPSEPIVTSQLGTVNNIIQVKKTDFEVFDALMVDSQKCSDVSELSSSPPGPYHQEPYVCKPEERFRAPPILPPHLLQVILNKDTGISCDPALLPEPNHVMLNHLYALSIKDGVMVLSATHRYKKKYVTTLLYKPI
Experiment [3] has as its target T1, AMP-activated protein kinase (AMPK) alpha-1/beta-1/gamma-1 (Homo sapiens). The conditions noted are these: at 10 µM.
Experiment [4] concerns the target T2, AMP-activated protein kinase, AMPK (Homo sapiens) (UniProt P54646+O43741+P54619+Q9UGJ0+Q9Y478+Q13131+Q9UGI9). The following applies: at 1 µM.
Experiment [5] concerns the target T2, AMP-activated protein kinase, AMPK (Homo sapiens). The following applies: at 10 µM.
Experiment [6] addresses Platelet-derived growth factor receptor alpha (Homo sapiens) (UniProt P16234). The following applies: at 1 µM.
For experiment [7] the target is unchanged. The conditions noted are these: at 10 µM.
For experiment [8], the target named is Platelet-derived growth factor receptor beta (Homo sapiens) (UniProt P09619). The conditions noted are these: at 1 µM.
Platelet-derived growth factor receptor beta (Homo sapiens), sequence (P09619 whole entry): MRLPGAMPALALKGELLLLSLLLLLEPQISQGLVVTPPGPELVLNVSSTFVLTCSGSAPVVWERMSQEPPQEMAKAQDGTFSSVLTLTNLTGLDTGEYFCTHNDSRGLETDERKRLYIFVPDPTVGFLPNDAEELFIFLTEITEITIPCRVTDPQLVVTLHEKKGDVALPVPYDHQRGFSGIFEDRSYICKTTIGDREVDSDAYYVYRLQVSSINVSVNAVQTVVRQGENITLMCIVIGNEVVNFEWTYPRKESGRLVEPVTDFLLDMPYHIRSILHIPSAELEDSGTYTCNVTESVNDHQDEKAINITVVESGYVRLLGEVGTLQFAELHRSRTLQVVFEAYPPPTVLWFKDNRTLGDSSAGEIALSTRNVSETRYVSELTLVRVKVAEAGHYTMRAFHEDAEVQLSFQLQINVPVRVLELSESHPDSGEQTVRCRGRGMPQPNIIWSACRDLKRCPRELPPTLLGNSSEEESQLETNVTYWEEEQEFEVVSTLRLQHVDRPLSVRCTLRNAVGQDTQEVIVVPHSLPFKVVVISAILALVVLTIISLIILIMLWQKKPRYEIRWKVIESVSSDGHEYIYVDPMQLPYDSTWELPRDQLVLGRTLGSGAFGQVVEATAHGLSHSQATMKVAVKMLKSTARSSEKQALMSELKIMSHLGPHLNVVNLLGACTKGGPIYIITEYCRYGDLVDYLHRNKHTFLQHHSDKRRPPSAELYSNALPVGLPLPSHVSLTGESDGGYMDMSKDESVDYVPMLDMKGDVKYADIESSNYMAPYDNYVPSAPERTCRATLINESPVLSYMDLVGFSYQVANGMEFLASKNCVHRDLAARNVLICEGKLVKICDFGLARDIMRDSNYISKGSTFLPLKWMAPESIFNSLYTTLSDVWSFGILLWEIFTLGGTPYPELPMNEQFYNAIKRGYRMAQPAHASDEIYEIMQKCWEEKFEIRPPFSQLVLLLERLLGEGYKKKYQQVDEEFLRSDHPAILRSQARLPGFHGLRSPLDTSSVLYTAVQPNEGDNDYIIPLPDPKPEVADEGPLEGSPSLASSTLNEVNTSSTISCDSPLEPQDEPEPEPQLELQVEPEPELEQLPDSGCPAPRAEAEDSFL
Experiment [9] shares this target. The following applies: at 10 µM.
The target of experiment [10] is T3, 3-phosphoinositide-dependent protein kinase 1 (Homo sapiens) (UniProt O15530).
T3 sequence (whole entry): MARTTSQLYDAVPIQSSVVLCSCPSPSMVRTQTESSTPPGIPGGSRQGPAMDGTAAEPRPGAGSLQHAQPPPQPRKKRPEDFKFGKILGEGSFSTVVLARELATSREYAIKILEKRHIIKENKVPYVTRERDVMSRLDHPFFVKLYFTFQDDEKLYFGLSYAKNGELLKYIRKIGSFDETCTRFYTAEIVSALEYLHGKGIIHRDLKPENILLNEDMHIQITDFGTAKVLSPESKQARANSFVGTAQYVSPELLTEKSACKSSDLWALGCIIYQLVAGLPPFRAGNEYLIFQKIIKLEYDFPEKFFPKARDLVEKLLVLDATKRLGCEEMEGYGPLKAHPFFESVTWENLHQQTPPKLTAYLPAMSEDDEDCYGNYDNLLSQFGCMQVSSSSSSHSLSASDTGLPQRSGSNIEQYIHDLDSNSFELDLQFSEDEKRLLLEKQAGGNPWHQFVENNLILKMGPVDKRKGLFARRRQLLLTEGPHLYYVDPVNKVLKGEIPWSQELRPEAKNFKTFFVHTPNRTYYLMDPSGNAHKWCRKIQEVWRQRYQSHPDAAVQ
The conditions noted are these: at 1 µM.

Experiment [11] addresses T3, 3-phosphoinositide-dependent protein kinase 1 (Homo sapiens). The following applies: at 10 µM.
Experiment [12] concerns the target cAMP-dependent protein kinase catalytic subunit alpha (Homo sapiens) (UniProt P17612). The following applies: at 1 µM.
Experiment [13] has the same target. The conditions noted are these: at 10 µM.
Experiment [14] concerns the target RAC-gamma serine/threonine-protein kinase (Homo sapiens) (UniProt Q9Y243). The conditions noted are these: at 1 µM.
Experiment [15] shares this target. The following applies: at 10 µM.
In experiment [16] the target is T4, Activin receptor type-1B (Homo sapiens) (UniProt P36896).
T4 sequence (whole entry): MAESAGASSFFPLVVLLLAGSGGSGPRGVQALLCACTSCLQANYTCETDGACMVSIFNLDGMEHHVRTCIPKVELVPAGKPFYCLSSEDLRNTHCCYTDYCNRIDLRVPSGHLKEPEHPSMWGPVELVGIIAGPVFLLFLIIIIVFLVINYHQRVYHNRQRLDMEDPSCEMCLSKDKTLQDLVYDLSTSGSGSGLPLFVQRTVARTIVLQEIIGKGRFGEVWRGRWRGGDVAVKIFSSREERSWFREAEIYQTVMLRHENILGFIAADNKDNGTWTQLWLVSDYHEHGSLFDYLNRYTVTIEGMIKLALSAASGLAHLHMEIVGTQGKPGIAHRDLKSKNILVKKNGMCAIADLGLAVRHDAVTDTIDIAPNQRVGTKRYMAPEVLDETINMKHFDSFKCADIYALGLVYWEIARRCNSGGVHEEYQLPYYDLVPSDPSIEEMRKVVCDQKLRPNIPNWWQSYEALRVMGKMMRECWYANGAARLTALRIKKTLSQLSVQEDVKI
The conditions noted are these: at 1 µM.

For experiment [17], the target named is T5, NUAK family SNF1-like kinase 1 (Homo sapiens) (UniProt O60285).
T5 sequence (whole entry): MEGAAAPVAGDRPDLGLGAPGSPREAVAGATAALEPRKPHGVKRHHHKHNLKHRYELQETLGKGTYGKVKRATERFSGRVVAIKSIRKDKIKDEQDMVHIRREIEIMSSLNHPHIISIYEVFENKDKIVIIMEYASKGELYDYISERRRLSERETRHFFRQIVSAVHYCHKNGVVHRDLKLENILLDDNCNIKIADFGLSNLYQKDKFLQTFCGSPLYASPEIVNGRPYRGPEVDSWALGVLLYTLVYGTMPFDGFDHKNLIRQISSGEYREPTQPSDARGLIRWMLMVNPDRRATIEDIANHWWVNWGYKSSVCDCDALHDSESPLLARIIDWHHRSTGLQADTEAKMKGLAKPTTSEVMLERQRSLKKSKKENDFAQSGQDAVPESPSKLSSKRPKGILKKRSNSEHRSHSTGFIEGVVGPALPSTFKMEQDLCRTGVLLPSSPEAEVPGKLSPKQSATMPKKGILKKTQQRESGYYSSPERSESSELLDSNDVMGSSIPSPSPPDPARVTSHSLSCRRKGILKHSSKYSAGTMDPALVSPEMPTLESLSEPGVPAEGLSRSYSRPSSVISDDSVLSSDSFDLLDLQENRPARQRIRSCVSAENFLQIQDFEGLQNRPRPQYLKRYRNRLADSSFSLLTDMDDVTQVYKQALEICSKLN
The conditions noted are these: at 1 µM.

Experiment [18] addresses T5, NUAK family SNF1-like kinase 1 (Homo sapiens). The conditions noted are these: at 10 µM.
In experiment [19] the target is T4, Activin receptor type-1B (Homo sapiens). The following applies: at 10 µM.
Experiment [20] deals with T6, Mitogen-activated protein kinase kinase kinase 5 (Homo sapiens) (UniProt Q99683).
T6 sequence (whole entry): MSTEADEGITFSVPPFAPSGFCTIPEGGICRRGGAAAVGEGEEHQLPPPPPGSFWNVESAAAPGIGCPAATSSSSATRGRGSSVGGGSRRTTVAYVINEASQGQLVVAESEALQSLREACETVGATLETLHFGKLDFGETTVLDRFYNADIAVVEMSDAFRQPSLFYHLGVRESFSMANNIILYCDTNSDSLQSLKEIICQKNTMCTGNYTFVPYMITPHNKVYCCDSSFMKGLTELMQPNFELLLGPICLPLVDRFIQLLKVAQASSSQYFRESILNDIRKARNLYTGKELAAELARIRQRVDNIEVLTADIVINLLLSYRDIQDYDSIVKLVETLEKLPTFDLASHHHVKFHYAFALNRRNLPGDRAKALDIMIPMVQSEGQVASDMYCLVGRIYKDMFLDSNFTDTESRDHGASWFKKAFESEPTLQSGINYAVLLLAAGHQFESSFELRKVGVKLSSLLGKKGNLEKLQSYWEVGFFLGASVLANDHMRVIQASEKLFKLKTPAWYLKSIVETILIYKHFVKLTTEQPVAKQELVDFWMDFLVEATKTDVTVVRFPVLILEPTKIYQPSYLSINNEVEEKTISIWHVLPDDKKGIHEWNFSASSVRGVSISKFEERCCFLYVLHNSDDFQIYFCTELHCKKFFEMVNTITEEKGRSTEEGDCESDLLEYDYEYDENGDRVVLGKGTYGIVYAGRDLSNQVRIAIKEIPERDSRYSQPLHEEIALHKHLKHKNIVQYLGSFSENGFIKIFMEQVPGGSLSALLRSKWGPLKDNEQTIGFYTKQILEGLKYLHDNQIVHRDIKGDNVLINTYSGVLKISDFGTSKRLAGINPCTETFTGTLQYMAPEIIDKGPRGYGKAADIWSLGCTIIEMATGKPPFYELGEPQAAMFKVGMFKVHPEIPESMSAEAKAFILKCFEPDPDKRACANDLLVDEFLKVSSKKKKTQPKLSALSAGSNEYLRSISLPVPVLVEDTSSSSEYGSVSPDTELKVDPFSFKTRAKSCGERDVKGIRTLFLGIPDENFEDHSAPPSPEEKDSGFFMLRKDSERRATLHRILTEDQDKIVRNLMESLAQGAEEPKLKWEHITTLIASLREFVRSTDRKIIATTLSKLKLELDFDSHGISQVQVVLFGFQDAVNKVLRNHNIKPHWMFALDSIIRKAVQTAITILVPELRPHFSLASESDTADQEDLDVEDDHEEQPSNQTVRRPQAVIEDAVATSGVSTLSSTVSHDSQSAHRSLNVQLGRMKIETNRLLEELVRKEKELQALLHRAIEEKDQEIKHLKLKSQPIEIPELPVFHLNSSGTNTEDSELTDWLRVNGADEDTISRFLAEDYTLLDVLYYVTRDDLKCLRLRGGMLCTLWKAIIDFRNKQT
The following applies: at 1 µM.

Platelet-derived growth factor receptor alpha (Homo sapiens), sequence (P16234 whole entry): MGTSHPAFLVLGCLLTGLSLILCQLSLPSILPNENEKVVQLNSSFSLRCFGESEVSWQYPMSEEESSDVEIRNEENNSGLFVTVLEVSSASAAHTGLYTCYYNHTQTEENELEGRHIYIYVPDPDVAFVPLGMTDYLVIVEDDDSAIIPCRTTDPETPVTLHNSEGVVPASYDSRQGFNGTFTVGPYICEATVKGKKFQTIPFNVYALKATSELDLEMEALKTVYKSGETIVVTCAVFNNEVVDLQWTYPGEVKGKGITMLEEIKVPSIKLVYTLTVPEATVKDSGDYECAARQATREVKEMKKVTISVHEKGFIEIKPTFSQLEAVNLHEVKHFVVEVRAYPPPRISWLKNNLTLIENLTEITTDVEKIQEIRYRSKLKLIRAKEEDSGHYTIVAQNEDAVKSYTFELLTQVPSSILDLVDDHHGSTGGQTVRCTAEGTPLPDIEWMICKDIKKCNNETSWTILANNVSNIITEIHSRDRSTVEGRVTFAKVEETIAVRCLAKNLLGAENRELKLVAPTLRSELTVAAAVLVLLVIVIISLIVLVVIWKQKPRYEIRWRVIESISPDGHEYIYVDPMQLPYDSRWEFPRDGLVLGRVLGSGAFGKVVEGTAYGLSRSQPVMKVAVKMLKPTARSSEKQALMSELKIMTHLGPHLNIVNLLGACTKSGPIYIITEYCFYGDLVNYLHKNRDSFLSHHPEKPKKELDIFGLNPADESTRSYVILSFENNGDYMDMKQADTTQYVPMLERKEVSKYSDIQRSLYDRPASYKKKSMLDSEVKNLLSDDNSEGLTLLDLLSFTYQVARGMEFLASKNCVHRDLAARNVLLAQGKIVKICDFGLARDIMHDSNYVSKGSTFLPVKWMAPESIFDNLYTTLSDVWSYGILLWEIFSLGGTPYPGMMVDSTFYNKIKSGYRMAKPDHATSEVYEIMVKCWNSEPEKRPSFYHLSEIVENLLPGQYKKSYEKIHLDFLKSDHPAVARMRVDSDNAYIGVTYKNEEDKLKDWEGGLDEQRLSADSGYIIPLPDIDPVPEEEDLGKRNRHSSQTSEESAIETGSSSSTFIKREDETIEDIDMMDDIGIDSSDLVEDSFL
RAC-gamma serine/threonine-protein kinase (Homo sapiens), sequence (Q9Y243 whole entry): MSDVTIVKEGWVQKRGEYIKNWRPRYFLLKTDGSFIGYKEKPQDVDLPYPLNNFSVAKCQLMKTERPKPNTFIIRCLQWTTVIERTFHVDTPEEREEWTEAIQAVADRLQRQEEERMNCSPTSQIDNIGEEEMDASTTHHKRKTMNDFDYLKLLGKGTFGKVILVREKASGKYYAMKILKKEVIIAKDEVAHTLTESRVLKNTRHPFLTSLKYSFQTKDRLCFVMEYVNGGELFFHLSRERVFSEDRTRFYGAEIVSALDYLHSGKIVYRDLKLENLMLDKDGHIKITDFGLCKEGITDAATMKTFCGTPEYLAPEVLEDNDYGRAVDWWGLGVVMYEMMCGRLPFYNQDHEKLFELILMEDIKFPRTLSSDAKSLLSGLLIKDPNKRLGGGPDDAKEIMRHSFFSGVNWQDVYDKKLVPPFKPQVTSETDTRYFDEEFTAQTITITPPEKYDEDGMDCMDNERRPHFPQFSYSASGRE

`NC(=O)Nc1sc(-c2ccc(F)cc2)cc1C(N)=O`: the residual activity in experiment [1] stood at 31%; in [2] it was 69%; in experiment [3] it was 27%; in [4] it was 66%; in [5], 25%; in [6] it was 41%. The residual activity in experiment [7] came out at 20%; in [8], 89%; in experiment [9], 55%; in experiment [10], 57%; in experiment [11], 17%; in [12], 92%. Also, the residual activity in experiment [13] worked out at 82%; in experiment [14], 85%; in [15], 55%.
Regarding `NCCNc1ncc(C(N)=O)c(Nc2cccc(C(F)(F)F)c2)n1`, the residual activity stood at 136% in experiment [16]; 45% in experiment [17]; 13% in [18]; 107% in experiment [6]; 74% in experiment [7]; 114% in experiment [12]. Moreover, the residual activity stood at 141% in experiment [13] and 43% in experiment [15].
With `c1ccc(-c2cnc(Nc3ccc(OCCN4CCCC4)cc3)s2)cc1`, the residual activity in experiment [16] is 131%; in experiment [19], 115%; in [4], 81%; in [5], 28%; in [17] it was 74%; in experiment [18] it was 27%. Further, the residual activity stood at 7% in [6]; 1% in experiment [7]; 3% in [8]; 0% in [9]; 113% in experiment [10]; 114% in [11]. The residual activity came out at 78% in experiment [12] and 133% in experiment [13].
`Nc1n[nH]c2nc3ccccc3nc12`: the residual activity in experiment [1] came to 51%; in experiment [2] it was 86%; in experiment [3], 83%; in experiment [4] it was 88%; in [5], 86%; in experiment [17] it was 87%. The residual activity stood at 40% in experiment [18], 85% in experiment [11], 87% in experiment [14] and 93% in [15].
As to `Nc1nccc(-c2c(-c3ccc(F)cc3)ncn2C2CCNCC2)n1`, the residual activity in experiment [19] was 40%; in experiment [5], 70%; in [18] it was 77%; in experiment [13] it was 64%.
As for `O=C(c1ccccc1)c1ccc(N2CCOCC2)cc1O`, the residual activity in experiment [16] was 123%; in experiment [2], 98%; in experiment [3], 72%; in experiment [4], 89%; in experiment [5], 81%; in experiment [18], 90%. Further, the residual activity is 91% in experiment [20]; 113% in [6]; 92% in experiment [7]; 116% in experiment [8]; 99% in experiment [9]; 69% in [12]. The residual activity in experiment [13] was found to be 81%.
Consider `COc1ccc(-c2cnc3c(-c4ccsc4)cnn3c2)cc1`, for which the residual activity in experiment [16] was 126%; in [19], 88%; in experiment [4], 88%; in experiment [5], 79%; in experiment [20], 82%; in [6], 99%. The residual activity in experiment [7] turned out to be 92%; in [12], 80%; in experiment [13] it was 82%.
With `CC(C)c1nn(-c2c(Cl)cccc2Cl)c2nc(Cc3ccc(OCCO)cc3)[nH]c(=O)c12`, the residual activity in experiment [1] turned out to be 42%; in experiment [2], 93%; in experiment [3] it was 71%; in [4] it was 87%; in experiment [5], 74%; in experiment [17], 96%. Besides, the residual activity was determined as 72% in experiment [18]; 95% in experiment [20]; 103% in experiment [8]; 105% in [9]; 101% in [10]; 99% in [11]. Also, the residual activity in experiment [12] turned out to be 90%; in experiment [13], 89%; in experiment [14] it was 93%; in experiment [15] it was 89%.
